# LRH-1 inv ag – suppresses constitutive activity of human LRH-1 | inhibition, % at 3.6 µM | 0.13% of 360,000 active | HEK293T StAR-luciferase reporter, LRH-1 transfected, 24 h;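 active = inhibition above the mean inhibition of all tested compounds plus 3 SD, cut at about 73% in these data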;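 also: 0% = DMSO wells and 100% = reporter-only cells lacking LRH-1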
# GalR3 antagonist – blocks the human galanin receptor 3. O60755. HEK293 GalR3-CNG cAMP membrane potential fluorescence; galR3 body fused to GalR1 C-terminus. inhibition, % at 3 µM. 0.44% of 360,000 active. AID 651719;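 active = inhibition above the screen-wide average plus 3 SD, cut at about 13% in these data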;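 also: forskolin and galanin both at EC90 stimulate the cells; cAMP rise reported by CNG channel membrane potential dye signal; 0% = forskolin plus galanin with DMSO and 100% = forskolin alone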
# Target sequence (O60755 1-299 limits assumed): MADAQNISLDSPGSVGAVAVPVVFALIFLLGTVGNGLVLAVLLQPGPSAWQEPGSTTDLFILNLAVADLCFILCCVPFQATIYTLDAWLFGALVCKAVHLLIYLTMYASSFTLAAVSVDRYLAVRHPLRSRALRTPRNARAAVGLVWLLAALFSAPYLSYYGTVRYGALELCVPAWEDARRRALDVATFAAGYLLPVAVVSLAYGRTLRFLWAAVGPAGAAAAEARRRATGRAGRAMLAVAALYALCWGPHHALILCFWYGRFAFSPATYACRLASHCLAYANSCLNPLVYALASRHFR
# NCOA2 inhibitor – human SRC2 (NCOA2) inhibition. Q15596. HEK293 GAL4-SRC2 luciferase reporter, luminescence. inhibition, % at 9 µM. 0.17% of 370,000 active;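 active = inhibition above the mean inhibition of all tested compounds plus 3 SD, set per campaign, cut at about 52% in these data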;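 also: 0% = DMSO treated cells and 100% = cells given Gossypol at 36 µM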
# NCOA1 inh – inhibits human SRC1 coactivator. inhibition, % at 3.6 µM. Q15788. 0.12% of 360,000 active. HEK293 GAL4-SRC1 luciferase reporter, luminescence;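 active = inhibition above the campaign mean plus 3 SD, with each screening campaign given its own cutoff, cut at about 60% in these data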;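 also: 0% = DMSO treated cells and 100% = gossypol at 36 µM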
# COUP-TFII inh – inhibitors of human COUP-TFII (NR2F2) | P24468 | HEK293T NGFI-A luciferase reporter, luminescence | inhibition, % at 8.6 µM | 0.7% of 370,000 active | AID 686940;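 active = inhibition above a per-plate cutoff, mean inhibition of test wells between control levels plus 3 SD, cut at about 38% in these data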;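 also: cells cotransfected with COUP-TFII expression vector driving the NGFI-A reporter; 0% = median of COUP-TF2 test wells and 100% = reporter-only cells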
# SRC3 inh – inhibitors of human steroid receptor coactivator 3 (SRC3); Q9Y6Q9; HEK293 GAL4-SRC3 luciferase reporter, luminescence; inhibition, % at 3.6 µM; 0.17% of 360,000 active;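 active = inhibition above a per-campaign cutoff, the mean of all compounds plus 3 SD, cut at about 60% in these data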;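 also: 0% = DMSO-treated cells and 100% = gossypol-treated cells at 36 µM; higher means less SRC3-driven luciferase light from the GAL4 reporter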
# VP16 Luc counter – inhibits VP16 reporter, flagging COUP-TFII antagonist hits. shares compounds with COUP-TFII inh. HEK293 Gal4-VP16 luciferase reporter, luminescence. inhibition, % at 8.5 µM. 25% of 2,500 active; in the data active = inhibition above about 13%
# COUP-TFII conf – COUP-TFII (NR2F2) inhibition, confirmation assay. AID 687008. inhibition, % at 8.5 µM. 45% of 2,500 active. HEK293 NGFI-A luciferase reporter, luminescence. shares compounds with COUP-TFII inh;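 active = mean inhibition over three repeats above a set limit taken from the earlier primary screen, cut at about 38% in these data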;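 also: 100% = cells given the luciferase reporter alone without the COUP-TF2 vector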
# The depositor's hits bear a star; / = not tested or not shown. Rows were chosen to be rich in hits. Some 1.1% of all compounds tested hit in one or more screens of this group.
SMILES,LRH-1 inv ag,GalR3 antagonist,NCOA2 inhibitor,NCOA1 inh,COUP-TFII inh,SRC3 inh,VP16 Luc counter,COUP-TFII conf
CCOc1ccc(Nc2nc(NCC3CCCO3)c3ccccc3n2)cc1 (stereo not drawn),0,-5,8,-6,60*,1,4,43*
O=C(Nc1ccc(Cc2ccncc2)cc1)C1CCC(N2C(=O)C3C4C=CC(C4)C3C2=O)CC1 (stereo not drawn),12,-1,10,3,38*,2,0,6
CS(=O)(=O)N(CCc1ccccc1)CC(=O)N1CCN(Cc2ccc3c(c2)OCO3)CC1,24,-5,0,-1,2,-1,/,/
COc1ccc(C(=O)N2CCC(N3CCN(c4ccccc4)CC3)CC2)cc1OC,11,-6,10,19,-4,10,/,/
CCOC(=O)c1cc2c(C)n(-c3ccc(C)cc3)c(C)c2ccc1=O,-20,-7,-12,-30,41*,-31,-137,-19
c1ccc(CCNc2ncnc3ccccc23)cc1,-54,93*,15,-22,57*,11,-149,29
O=C(Nc1ccc(Oc2ccccc2)cc1)c1ccc2sc([C@H]3C[C@H](O)[C@@H](CO)O3)nc2c1,38,2,28,32,74*,5,-22,46*
Cc1ccc(C)[n+](CC(=O)N2CCCCC2)c1,7,1,5,-14,-5,10,/,/
O=C(Nc1ccc(OCc2ccccc2Cl)cc1)c1cccnc1,16,-10,67*,24,38*,21,-4,11
Cc1oc(-c2ccc(Cl)cc2)nc1CN1CCCC(C(=O)NC2CC2)C1 (stereo not drawn),7,-8,16,7,6,-19,/,/
Cc1ccc(NC(=O)C2CCN(S(=O)(=O)c3c(C)noc3/C=C/c3ccco3)CC2)nc1,2,-3,39,21,39*,14,0,22
O=C(Nc1cccc2c1C(=O)NC2=O)c1cccc(N2C(=O)CCC2=O)c1,6,4,-25,-7,-8,10,/,/
COc1cc(CN2CCC(CO)(Cc3cccc(C(F)(F)F)c3)CC2)ccc1F,17,-5,4,-3,-13,31,/,/
OC(CNc1ncnc2sccc12)c1ccccc1 (stereo not drawn),-57,5,-17,-55,40*,-52,-150,-35
CC(C)c1ccc(/C=C2\SC(=S)N(CCC(=O)N3CCCCC3CCO)C2=O)cc1 (stereo not drawn),-5,-10,48,26,41*,42,-30,10
COc1ccc(NC(=O)/C(Cl)=C(/Cl)S(=O)Cc2ccccc2)cn1 (stereo not drawn),69,10,84*,-58,61*,26,88*,100*
O=C(CN1CCCN(Cc2ccc(F)cc2Cl)C1=O)NC1CCCCCCC1,-8,-7,1,-1,13,1,/,/
CC(=O)c1cn(CCOc2ccc(F)cc2)c2ccccc12,12,-9,30,1,47*,-16,-13,11
COC(=O)C1CN(Cc2cn(Cc3ccc(Cl)cc3)nn2)CCS(=O)(=O)N1Cc1ccccc1 (stereo not drawn),/,/,21,/,3,/,/,/
C(=Cc1cnc2ccccc2n1)c1ccc2c(c1)OCO2,6,-3,52,43,52*,49,65*,79*
Cc1cc(-c2n[nH]c(=S)n2N=Cc2ccc(OCc3ccccc3)cc2)n[nH]1,/,/,-20,/,-43,/,/,/
O=C(Nc1ccncc1)Nc1ccc(Cl)cc1,-7,-4,-5,-16,-13,10,/,/
Fc1ccc2[nH]c3c(N4CCc5ccccc5C4)ncnc3c2c1,17,-7,8,19,74*,32,-8,70*
COc1ccccc1CNc1nc(Nc2cccc(-c3cnco3)c2)c2sccc2n1,6,-5,-5,10,48*,-9,1,21
Cc1c(NC(=O)COC(=O)C23CC4CC(CC(O)(C4)C2)C3)c(=O)n(-c2ccccc2)n1C,3,-7,41,-4,45*,13,-8,5
SMILES,LRH-1 inv ag,GalR3 antagonist,NCOA2 inhibitor,NCOA1 inh,COUP-TFII inh,SRC3 inh,VP16 Luc counter,COUP-TFII conf
COc1ccc(Cc2nnc(N/N=C/c3ccc(Br)cc3)[nH]c2=O)cc1OC,-2,-8,14,1,-14,17,/,/
Cc1cccc(-c2cccc3c4c([nH]c23)[C@@H]2C[C@H](N(C)C(=O)OCc3ccccc3)[C@H]([C@H](C)O)CN2CC4)c1,/,/,-8,/,25,/,/,/
Cc1nc(N2CCN(C(=O)COc3ccccc3C)CC2)c2c3c(sc2n1)CCCC3,/,/,/,/,76*,/,-7,-18
Cc1ccc2oc(-c3cccc(NC(=S)NC(=O)/C=C/c4ccco4)c3)nc2c1,17,3,-7,-22,47*,4,-31,-13
O=C(CN1CCN(Cc2ccc(Cl)cc2)C1=O)NCCCN1CCN(c2ccc(F)cc2)CC1,24,-7,15,9,56*,31,1,13
Cc1c(/C(O)=C2\C(=O)C(=O)N(CCCN(C)C)C2c2ccccc2)cnn1-c1ccccc1 (stereo not drawn),30,-7,33,25,51*,28,1,10
O=C(c1ccc(F)cc1)C1CCN(c2ncnc3sccc23)CC1,/,/,/,/,63*,/,3,56*
O=C(c1ccccc1)N1CCN(c2ncnc3sc4c(c23)CCC4)CC1,-8,-5,40,17,40*,16,-7,10
CC(=O)c1cccc(CN2CCN(CCc3ccccc3)C(CCO)C2)c1 (stereo not drawn),13,5,20,9,4,5,/,/
CCOc1ccc(CCNC(=O)c2cc3sccc3n2Cc2ccccc2)cc1OCC,/,/,/,/,40*,/,-5,18
CCOc1ccc(C(=O)Nc2nc3ccccc3[nH]2)cc1OCC,-26,-6,-9,-14,52*,-29,-82,4
COC(=O)C[C@H]1CC[C@@H]2[C@@H](COc3ccc(NC(=O)c4ccno4)cc3C(=O)N2C)O1,/,/,19,/,-6,/,/,/
CCOC(=O)C1=C(C)N(Cc2ccccc2)C(=O)NC1c1ccccc1OS(=O)(=O)c1ccccc1[N+](=O)[O-] (stereo not drawn),38,-6,12,20,47*,14,1,34
C(#Cc1ccccc1)C[N+]1(CC#Cc2ccccc2)CCCCC1,17,0,3,-5,16,20,/,/
O=C(CN1CCN(c2nc(-c3ccccc3)cs2)CC1)Nc1ccc(Cl)cc1,/,/,7,/,7,/,/,/

# From PubChem BioAssay
